# Screening results as filed in PubChem.
# PTAP TSG101 blk: blocks PTAP/TSG101 interaction to inhibit HIV-1 budding; Fluorescence polarization, FITC-PTAP peptide / Tsg101 binding; 340,000 tested, under 10 active; Potency, µM (titrated, usually from 115 µM), for the others: top-dose activity change, negative = inhibition, usual class: inhibitors; Q99816; active = well fitted inhibition curve with a large enough effect in the main read-out, with a control signal flat, not every such curve was filed as active; inconclusive = small, poorly fitted or top-dose-only effect, or effect the other way, or a change in a side signal; inactive = no such curve, though single readings can be large or run the other way; note: potency is the fitted concentration of half-maximal effect; % of control where 0% means no effect
# Target sequence (Q99816 whole entry, looked up): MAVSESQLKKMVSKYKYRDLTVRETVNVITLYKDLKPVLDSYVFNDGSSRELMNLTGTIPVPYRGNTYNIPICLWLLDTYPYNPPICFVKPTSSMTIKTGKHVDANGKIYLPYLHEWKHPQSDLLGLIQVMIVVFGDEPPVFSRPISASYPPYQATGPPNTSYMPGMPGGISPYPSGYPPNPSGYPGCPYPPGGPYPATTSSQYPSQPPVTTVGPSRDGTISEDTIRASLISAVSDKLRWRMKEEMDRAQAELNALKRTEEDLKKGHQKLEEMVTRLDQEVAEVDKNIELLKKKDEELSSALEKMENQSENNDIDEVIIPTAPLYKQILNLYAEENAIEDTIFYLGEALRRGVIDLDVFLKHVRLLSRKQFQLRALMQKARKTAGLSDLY
#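 Compounds were pin-transferred onto Tsg101 binding domain (10 uM final) in HEPES pH 7.5 buffer, then FITC-PTAP peptide was added at 50 nM final. After 20 min at RT, polarization reported peptide displacement across a qHTS concentration series.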
# TRPML1 ag: human mucolipin-1 channel agonism; Q9GZU1; TRPML1-expressing cells, Ca2+ dye fluorescence, FDSS; activation, % (test concentration not listed); actives 0.12% (n = 410,000); in the data active = activation above about 50%; inconclusive = mostly about 30% to 49%; note: 0% is about no effect
#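 Tet-induced TRPML1-DL cells, 1,500 per well, cultured overnight, were loaded with a no-wash Ca2+ dye for 45–90 min. Calcium fluorescence was recorded on the FDSS for 110 s after compound addition, before the EC80 agonist (4 uM 54-4) was added.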
# KCNH2 WT inh: KCNH2 (human, wildtype) channel inhibition; actives 0.37% (n = 340,000); U2OS, BacMam KCNH2, thallium flux FluxOr; active compounds read low; activity change, % at 1.84 µM;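 active = maximum activity change below -70%; inconclusive = maximum activity change between -70% and -50%; inactive = maximum activity change above -50%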; note: % is set by controls: 0 for no effect and ±100 for the full control effect
#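 U2OS cells transduced with wild-type KCNH2 virus are loaded with FluxOr dye for 45 min, and thallium flux is measured in kinetic reads before and after stimulation buffer. Rate constants are normalized to DMSO controls.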
# Glioma ERSR ind: ER stress response induction in glioma | U87-MG GRP78 promoter luciferase reporter, 16 h | Potency, µM, without a hit: top-dose activation, hits mostly activators | actives 0.02% (n = 420,000) | AID 602332; active = well fitted activation curve with a large enough effect; inconclusive = small, poorly fitted or top-dose-only effect; inactive = no such curve, though single readings can be large or run the other way; note: potency is the fitted concentration of half-maximal effect; series mostly up to about 76 µM; % of control where 0% means no effect; nearly all actives have a fitted effect of over 35% in size
#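 ERSR induction read as luciferase luminescence (Bright-Glo, 10 min at room temperature) in stably transfected human U87-MG glioma cells exposed to compounds for 16 h, using GRP78 as sensor.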
# TRPML1 blocker: human mucolipin-1 channel inhibition. TRPML1-inducible cells, Ca2+ dye fluorescence, FDSS; active compounds read low; inhibition of EC80 agonist-evoked calcium signal. activity change, negative = inhibition, % (concentration not given with the values). actives 0.02% (n = 390,000); in the data active = activity change below about -50%; inconclusive = between about -30% and that limit;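 note: stimulus is agonist 54-4 at its EC80 concentration; % is set by controls: 0 for no effect and ±100 for the full control effect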
#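 Tet-induced TRPML1-DL cells loaded with Ca8 no-wash calcium dye were read kinetically on FDSS. Compound addition was followed by EC80 agonist 54-4 (4 uM final); inhibition was read over 110 s.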
# KCNH2 3.1 block: blocks the human KCNH2 3.1 channel isoform. U2OS KCNH2 3.1, thallium flux FluxOr; active compounds read low. activity change, % (tested at about 1.8 µM). actives 0.95% (n = 340,000). AID 720553;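 active = maximum activity change below -70%; inconclusive = maximum activity change from -70% to -50%; inactive = maximum activity change above -50%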;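 note: thallium influx rate constant from kinetic fluorescence after stimulation buffer; % is set by controls: 0 for no effect and ±100 for the full control effect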
#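 Steps: virus added to U2OS suspension (4 h, RT, dark); medium with 10% FBS added, cells plated, 37 C overnight; FluxOr/Red40 loading buffer 45 min RT; stimulation buffer, 2 min kinetic read; rate constant normalized.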
# An asterisk follows results filed as active; i = inactive; ? = inconclusive; · = not tested or not shown. The list is not random: actives were taken first. Their share in the collection is about 1%.
SMILES,PTAP TSG101 blk,TRPML1 ag,KCNH2 WT inh,Glioma ERSR ind,TRPML1 blocker,KCNH2 3.1 block
O=C(NCc1ccco1)C1CCN(c2nc3ccccc3n2Cc2ccccc2F)CC1,1%,0,?,3%,27,-105*
COC(=O)c1c(C)cccc1C1CN=NC12Cc1ccccc1C2=O (stereo not drawn),-2%,113*,-5,-3%,-20,-5
COc1ccc([N+](=O)[O-])cc1NC(=O)COC(C)=O,-2%,0,-25,-1%,-15,-123*
OC(COCc1cccs1)CN1CCN(c2ccccc2Cl)CC1 (stereo not drawn),-2%,1,7,-3%,21,-83*
Cc1cc(-c2ccccc2)nc(=O)[nH]1,-3%,0,-167*,4%,-7,-192*
COc1ccc(CN2CCC(C(=O)Nc3ccc(Oc4cccnc4)cc3)CC2)c(C)c1C,-2%,0,5,-11%,25,-74*
OCC1(CCOc2ccccc2)CCN(C2Cc3ccccc3C2)CC1,-8%,1,15,-4%,5,-77*
O=C(NCCCN1CCCC1)c1cc(Sc2ccc(F)cc2)nc2ccccc12,-1%,1,42,0%,-5,-78*
COc1ccc(N/C(N)=N/c2nc(C)cc(C)n2)cc1,·,?,-4,-3%,-3,-15
Cc1cnc(-n2ncc(C(=O)NCCc3ccncc3)c2-c2cccs2)nc1-c1ccc(F)cc1,·,·,·,-2%,·,·
Cc1ncc2c(c1CNC(=O)c1cncs1)CCN(C(=O)c1ccc(-c3ccccc3)cc1)C2,·,·,·,0%,·,·
O=C(CCc1c[nH]c2ccccc12)N1CCC(n2c(C3CCCO3)nc3cc(C(F)(F)F)ccc32)CC1 (stereo not drawn),·,·,·,-4%,·,·
O=C(c1ccc(C(F)(F)F)cc1)N(Cc1cc2ccc(F)cc2nc1N1CCOCC1)C1CC1,·,·,·,-5%,·,·
C=C1/C(=C\C=C2/CCC[C@@]3(C)[C@@H]([C@H](C)OCCC(C)(C)O)CC[C@@H]23)C[C@@H](O)C[C@@H]1O,·,·,·,-4%,·,·
Cc1cc(C)c(CN2CCC(CO)(CCOc3ccccc3)CC2)cc1C,-1%,0,-35,-3%,13,-111*
COc1ccc(CN2C3CCCC2CC(NC(=O)Nc2cccc(C)c2)C3)cc1 (stereo not drawn),-4%,2,-87*,-1%,16,-114*
Clc1ccccc1OCCN1CCC(Cc2ccccc2)CC1,2%,-1,16,-4%,4,-24
Cc1ccc(C)c(S(=O)(=O)N2CCN(C(C(=O)Nc3ccc(F)cc3)c3ccccc3)CC2)c1 (stereo not drawn),-4%,2,6,-2%,-7,-86*
Cc1ncc2c(c1CNC(=O)c1ccc3c(c1)OCO3)CCN(C(=O)c1cccc(-n3cccn3)c1)C2,·,·,·,-4%,·,·
CC(C(=O)Nc1cccc([N+](=O)[O-])c1)N1CCN(C/C=C/c2ccccc2)CC1 (stereo not drawn),-2%,0,9,0%,6,-85*
Cc1ccc(S(=O)(=O)NCC(=O)N(CC(=O)NCC2CCCO2)Cc2ccccc2Cl)cc1 (stereo not drawn),0%,-1,-233*,-4%,-10,5
Cc1cc(S(=O)(=O)NCc2nc(N3CCCC3)c3cc(Cl)ccc3n2)c(C)s1,·,·,·,-5%,·,·
COc1ccc(CN2CCCC(C(=O)c3ccc(SC)cc3)C2)cc1Cn1cccn1 (stereo not drawn),-1%,1,-96*,-6%,33,-82*
CCCC(=O)Nc1c2c(nn1-c1ccccc1)CSC2,0%,0,7,-4%,-5,-114*
Cc1c(Cl)cccc1NC(=O)c1cc(-c2ccccc2O)n[nH]1,-2%,1,-22,-1%,8,-103*
SMILES,PTAP TSG101 blk,TRPML1 ag,KCNH2 WT inh,Glioma ERSR ind,TRPML1 blocker,KCNH2 3.1 block
O=C(CCCCCn1c(=S)[nH]c2cc3c(cc2c1=O)OCO3)NCCc1ccccc1,1%,1,-13,-5%,-15,-87*
CC(=O)O[C@H]1CC[C@@]2(C)C(=CCC3C2CC[C@]2(C)C(c4cccnc4)=CCC32)C1 (stereo partly drawn),·,·,·,-2%,·,·
COc1cc(OC)c2c(-c3ccccc3)cc(=O)oc2c1C(CCN1CCN(c2ccccc2)CC1)c1ccc(N(C)C)cc1 (stereo not drawn),·,0,·,-5%,-15,·
O=C(Nc1cnn(C23CC4CC(CC(C4)C2)C3)c1)c1cc(-c2ccccc2)on1,-7%,1,-11,-1%,-9,-75*
O=C(NCc1nc2ccccc2[nH]1)C1=C[C@@H](C2CCCCC2)C[C@@H](OCCCCO)O1,0%,-1,10,-6%,20,-75*
O=C(NCCCN1CCN(Cc2ccccc2Cl)CC1)Nc1ccccc1,0%,2,16,-1%,3,·
Cc1ccc(C)c(CN2CCC(CNC(=O)Nc3ccc(Br)cc3F)CC2)c1,0%,2,-19,-12%,-17,-71*
CCc1cc(C(=O)NCCN2Cc3ccccc3OC(c3ccsc3)C2)n(C)n1 (stereo not drawn),·,·,·,-2%,·,·
Cc1ccc(C(=O)N2CCOc3ccc(CN4CCN(Cc5ccccn5)CC4)cc3C2)cc1,·,·,·,-1%,·,·
COc1ccc(C(C)=O)cc1COC(=O)C(CO)NS(=O)(=O)c1ccc(Br)cc1 (stereo not drawn),-1%,0,9,-5%,12,-79*
Fc1cccc(-c2cc3nc4c(c(NCc5ccco5)n3n2)CCCC4)c1,-12%,0,-10,7%,-1,-78*
COc1ccc(CC2(CO)CCN(C(C)Cc3ccc(Cl)cc3)CC2)cc1 (stereo not drawn),-6%,0,-93*,-4%,15,-93*
O=C(O)C1CCN(c2nc(-c3ccccc3)c3cc(Br)ccc3n2)CC1,-9%,1,-13,1%,2,7
OCC1(CCc2ccccc2)CCN(Cc2cc(Cl)ccc2O)CC1,1%,-1,10,-2%,20,-17
CC[N+]1(CC(=O)c2ccc(Br)cc2)CCCCC1,·,0,·,-1%,·,·
CCCCNC(=O)CCC(=O)Nc1ccc2nc(N3CCOCC3)cc(C)c2c1,-6%,0,3,4%,0,-47
Cc1ccnc(NS(=O)(=O)c2ccc(NC(=O)c3ccc(Cl)cc3[N+](=O)[O-])cc2)n1,-3%,0,-10,0%,-6,-134*
COc1ccc(NC(=O)c2ccccc2Cl)c(NC(=O)c2ccco2)c1,0%,-1,13,4%,-4,-7
COc1ccccc1N1CCN(Cc2nc(N)nc(Nc3ccc(C)c(Cl)c3)n2)CC1,0%,2,-7,-5%,-1,-106*
O=C(CN1CCN(C/C=C/c2ccccc2)CC1)NCc1ccc(Cl)cc1,-1%,·,?,17%,·,-124*
Cc1cc(C(=O)N2CCOc3ccc(CN4CCC(Oc5cccnc5)CC4)cc3C2)c(C)o1,·,·,·,-9%,·,·
Cc1[nH]n(-c2ccccc2)c(=O)c1N=Nc1ccc(F)cc1,2%,2,30,17%,25,-79*
Cc1ccc(-n2ncc3c(=O)n(Cc4cccc(Cl)c4)cnc32)cc1C,·,0,·,-3%,1,·
O=S(=O)(Nc1cccc(F)c1)c1ccc(S(=O)(=O)N2CCOCC2)cc1,·,1,-7,0%,-9,-74*
